Screens from PubChem BioAssay.
This is a sample that favours compounds with a hit; in the whole collection about 3.4% have one here.
GPR151 activ – activates the human receptor GPR151. Q8TDV0. actives 1% (n = 650,000). PathHunter beta-arrestin GPR151 cells, luminescence. activation, % at 11.2 µM. AID 1508602; in the data active = activation above about 4.9%;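 note: 0% = median of compound wells and 100% = cells with positive control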
FBW7 activator – human FBW7 E3 ligase activation, primary screen; actives 0.13% (n = 650,000); normalized activity (activation), % at 26.1 µM; AlphaScreen FBW7–phospho-cyclin E peptide binding, activator screen; Q969H0; AID 1259310; in the data active = normalized activity above about 1.9%;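 note: purified mutant Fbw7 with reduced substrate affinity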
MITF primary – human MITF inhibition, primary screen. O75030. AlphaScreen MITF homodimerization, bead proximity signal. inhibition, % at 2.6 µM. actives 0.91% (n = 650,000); in the data active = inhibition above about 50%;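 note: 0% = vehicle wells with protein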
Target sequence (O75030 whole entry, looked up): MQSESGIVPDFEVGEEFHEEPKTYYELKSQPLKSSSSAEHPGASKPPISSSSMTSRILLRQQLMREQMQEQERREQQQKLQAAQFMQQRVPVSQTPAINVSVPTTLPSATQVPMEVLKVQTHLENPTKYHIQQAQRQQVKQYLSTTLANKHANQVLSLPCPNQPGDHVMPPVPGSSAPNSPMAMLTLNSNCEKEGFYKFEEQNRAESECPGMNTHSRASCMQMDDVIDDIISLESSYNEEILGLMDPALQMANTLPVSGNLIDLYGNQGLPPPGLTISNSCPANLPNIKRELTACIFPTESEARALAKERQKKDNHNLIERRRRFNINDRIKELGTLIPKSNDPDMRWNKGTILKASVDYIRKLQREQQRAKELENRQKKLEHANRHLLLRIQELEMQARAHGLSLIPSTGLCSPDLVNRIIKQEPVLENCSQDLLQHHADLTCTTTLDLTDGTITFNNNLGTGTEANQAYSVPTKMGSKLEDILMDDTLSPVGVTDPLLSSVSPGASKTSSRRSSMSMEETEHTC
TEAD-YAP block – TEAD-YAP interaction inhibition; HEK-TIYL cells, TEAD-Gal4/YAP UAS-luciferase luminescence; inhibition, % at 9.12 µM; actives 1.4% (n = 640,000); AID 1259422; in the data active = inhibition above about 32%;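 note: 0% = median of test compound wells and 100% = reference inhibitor wells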
GPR151 confirm – human GPR151 activation, confirmation screen. 6,700 tested, under 10 active. shares compounds with GPR151 activ. AID 1508609. activation, % at 11.2 µM. GPR151 PathHunter beta-arrestin cells, luminescence, 90 min; % of EA-reagent control over plate median;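 active = mean percent activation across replicates above the confirmation screen cutoff of 4.91%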
GPR119 ag – GPR119 activation, counter-screen for GPR151 activators. shares compounds with GPR151 activ. GPR119 PathHunter beta-arrestin cells, luminescence, 90 min; 0 = compound-well median, 100 = enzyme-acceptor control. activation, % at 11.2 µM. actives 0.3% (n = 6,700);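 active = mean percent activation in the counterscreen above 29.09%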;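 note: counterscreen on off-target GPR119 to flag nonselective hits from the GPR151 activator screen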
* hit, by the source's call; . = no result shown; ! = a repeat was not active.

SMILES	GPR151 activ	FBW7 activator	MITF primary	TEAD-YAP block	GPR151 confirm	GPR119 ag
CCOc1ccc(NC(=O)CN(C2CCCCC2)S(=O)(=O)c2ccccc2)cc1	6.0*	-0.2	-14.5	2.2	0.0	14.1
COc1ccc(S(=O)(=O)N2CCN(c3ccccc3F)CC2)cc1Cl	11.7*	0.0	-3.5	1.8	-0.8	-2.4
COc1cccc2cc3c(=O)n(-c4ccccc4)nc-3oc12	10.4*	0.1	6.8	12.6	0.6	0.9
Cc1ccc(CC(=O)NCc2nc(-c3ccccc3)no2)cc1	5.7*	0.1	-0.1	0.7	0.3	-5.3
Cc1ccccc1CN1C(=O)C(O)(CC(=O)c2ccc3c(c2)CCCC3)c2ccccc21 (centres undefined)	2.0	-0.2	-10.8	-1.6	.	.
O=C1c2ccccc2C(=O)c2c1nc1ccccn21	-1.8	-0.2	-11.2	3.3	.	.
Cc1cc(=O)oc2cc(OCc3ccc(C(=O)NNC(=O)c4ccccc4)cc3)ccc12	-0.8	-0.1	5.8	1.5	.	.
CC1CCCCN1C(=O)Cn1c(=O)c2c(ncn2C2CCCC2)n(Cc2ccccc2)c1=O (centres undefined)	0.7	0.9	10.3	16.1	.	.
COc1cc2c(c(OC)c1OC)-c1c(cc3c(c1OC)OCO3)CC(C)C(C)C2 (centres undefined)	-0.2	-0.1	-2.1	-3.0	.	.
O=C(CCCCCNC(=O)c1ccccc1)N/N=C/c1ccccc1O	9.6*	0.2	12.5	9.9	0.8	10.7
CCc1ccc(CN2CCN(S(=O)(=O)c3ccccc3[N+](=O)[O-])CC2)cc1	0.1	-0.2	28.1	-3.7	.	.
O=C(N=Nc1c(O)n(CO)c2ccccc12)c1ccncc1	4.9*	-0.4	6.0	-7.5	-0.5	9.1
Nc1cc(Sc2ccc(F)cc2)cc([N+](=O)[O-])c1	5.1*	-0.1	-0.8	-5.7	-0.2	-3.8
COc1cccc2cc(C(=O)c3ccc([N+](=O)[O-])cc3)oc12	7.3*	-0.3	10.2	-13.0	-0.1	-9.8
COc1cc2[nH]c(=S)n(C3CC3)c(=O)c2cc1OC	0.9	-0.2	9.6	19.2	.	.
CCc1ccccc1NC(=O)CSc1nc2ccccc2c(=O)n1CCCC(=O)NCCc1ccccc1	0.0	0.1	4.9	0.4	.	.
CCn1c(CCNC(=O)C(C)(C)C)nc2ccccc21	6.7*	-0.1	0.6	-8.2	1.7	2.9
CCOC(=O)c1cnc(SCc2cccc(F)c2)nc1N	0.3	0.0	-4.6	-75.2	.	.
Cc1ccc(N2C(=O)CSC23C(=O)Nc2ccccc23)cc1Br (centres undefined)	5.0*	-0.8	-2.8	5.3	0.3	1.9
COc1ccc(OCC(=O)N(Cc2nc(-c3ccc(OC)cc3)no2)C(C)C)cc1	2.4	0.0	-1.8	3.0	.	.
N#Cc1ccc(C(=O)Nc2ccccc2N2CCCC2)c(F)c1	13.8*	-0.1	0.9	-4.5	0.4	6.3
COc1ccccc1C(=O)CS(=O)(=O)c1ccc(C)cc1	-0.5	0.4	-1.2	-7.0	.	.
CC(=O)Nc1nc2ccc(Cl)cc2s1	-1.7	-0.1	4.7	-40.3	.	.
COC(=O)c1c(S(=O)(=O)NC2CC2)sc2c1CCN(Cc1cc(C)cc(C)c1)C2	2.5	0.3	-1.4	1.9	.	.
COCCCNc1nc2c(S(=O)(=O)c3ccccc3)nnn2c2ccsc12	6.5*	0.4	-2.7	-6.9	0.6	8.6
SMILES	GPR151 activ	FBW7 activator	MITF primary	TEAD-YAP block	GPR151 confirm	GPR119 ag
O=c1c2c(-c3ccccc3)csc2nc2c3ccccc3c(NCCO)nn12	1.0	0.0	8.8	1.6	.	.
Cc1cccc2c1NC(=O)/C2=C\C(=O)c1cccs1	6.6*	-0.1	-1.3	7.4	-0.2	1.1
O=[N+]([O-])c1ccc(S(=O)(=O)N2CCN(Cc3ccccc3F)CC2)cc1	-1.2	-0.2	45.8	-9.7	.	.
CCC(CO)NCc1ccc(OCC(=O)NC(C)c2ccccc2)c(OC)c1 (centres undefined)	6.0*	-0.3	-0.1	3.6	1.3	0.8
CC(C)CC(NC(=O)OC(C)(C)C)C(=O)NC(C)C (centres undefined)	-0.6	0.3	-0.7	-4.4	.	.
COCCNC(=O)CC(=O)N/N=C/c1ccccc1O	0.4	-1.6	16.7	0.1	.	.
C=CCn1c(SC(C)C(=O)NC(N)=O)nnc1-c1ccc(C(C)(C)C)cc1 (centres undefined)	8.2*	0.0	-7.1	2.2	0.1	-3.4
COC(=O)c1sccc1N/N=C(/C)c1cc(OC)c(OC)c(OC)c1	-1.2	0.1	-16.9	-10.2	.	.
Cc1oc(-c2ccc(Cl)cc2)nc1CSCC(=O)NC1CC1	0.7	-0.6	3.3	-1.3	.	.
CCCCNS(=O)(=O)c1ccc(Cl)c(C(F)(F)F)c1	-0.5	0.1	1.0	5.7	.	.
CCNC(=O)/C(=C/c1cccc([N+](=O)[O-])c1)NC(=O)c1ccc(C)cc1	5.9*	0.8	2.6	-2.1	0.8	-2.0
NS(=O)(=O)c1ccc(CCNC(=O)C(=O)Nc2ccccc2F)cc1	7.1*	0.2	-5.3	-1.9	-0.7	-7.3
COc1cc(NC(=O)Nc2nnc(N3CCCCC3)s2)cc(OC)c1	5.3*	-0.1	-4.3	-2.1	-0.9	-14.5
COc1ccc2c(c1OC)C(=O)OC2CC(=O)c1cc(Cl)ccc1O (centres undefined)	0.6	0.0	12.9	7.7	.	.
COc1ccc(C(=O)Nc2cc(C(=O)Nc3cc(Cl)c(OC)cc3OC)ccc2N2CC3CC(C2)c2cccc(=O)n2C3)cc1 (centres undefined)	0.7	-0.1	-9.2	-4.0	.	.
CC(C)Sc1nc2c(c(=O)[nH]1)C(c1cccs1)C1=C(CCCC1=O)N2 (centres undefined)	5.2*	-0.1	11.3	2.2	1.2	5.6
CCCNc1cc(C)nc(Nc2ccccc2)n1	14.4*	0.0	7.5	-23.2	0.0	-2.6
COc1ccc(CC2(CO)CCN(S(=O)(=O)c3cc(C)cs3)CC2)cc1	-0.2	-0.1	-13.5	3.3	.	.
CCCNc1nc(Nc2ccc(C)cc2)nc(N2CCCC2)n1	4.9*	0.1	-0.6	5.3	0.2	-5.0
COC(=O)C1=C(C(=O)OC)SC(=C2C(=S)C(C)(C)N(C(=O)CN3C(=O)CCC3=O)c3cc(OC)ccc32)S1	1.0	-0.4	-3.5	-9.6	.	.
O=C1NCCN(CC(c2ccccc2)c2ccccc2)C1CC(=O)N1CCCCC1 (centres undefined)	-0.6	-0.3	0.4	1.3	.	.
COc1ccccc1-c1cnn2c(N3CCCCC3CCO)ccnc12 (centres undefined)	-0.8	-0.5	-22.5	-6.8	.	.
CCOC(=O)C(=NCCCOC)NNc1cc(C(F)(F)F)ccc1Cl	-1.4	-0.1	-6.1	4.6	.	.
COc1cccc(C2c3c(oc4ccccc4c3=O)C(=O)N2CCO)c1 (centres undefined)	8.0*	0.0	11.2	7.0	0.1	-7.9
Cc1cc(C(F)(F)F)nc(NCc2cccs2)n1	-0.5	0.2	3.5	-3.4	.	.
